# Compound activity deposited in PubChem by National Center for Advancing Translational Sciences (NCATS).
# IL1B secr inh: qHTS for Inhibitors of Inflammasome Signaling: IL-1-beta AlphaLISA Primary Screen; THP-1 LPS/ATP IL-1B secretion, AlphaLISA, 16 h; hits give low values; activity change, % at 57.5 µM; actives 4.7% (n = 360,000); in the data active = activity change below about -50%; inconclusive = mostly about -30% to -49%
#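 THP-1 cells pretreated 1 hr with compounds (up to 57.5 uM final), then stimulated with LPS (250 ng/mL final) plus ATP (1.25 mM final); secreted IL-1B measured by AlphaLISA after 16 hr, decreased signal indicating inhibition.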
# RORg inh: qHTS for inhibitors of ROR gamma transcriptional activity | actives 5.4% (n = 310,000) | Potency, µM (top dose mostly 53.6 µM), usual class: inhibitors | Drosophila S2 Gal4-RORgamma UAS-luciferase reporter, 20 h | AID 2551, 2010; also: nearly all actives have a fitted effect of over 60% in size
# Target sequence (P51450 whole entry, looked up, the tested form may be a part): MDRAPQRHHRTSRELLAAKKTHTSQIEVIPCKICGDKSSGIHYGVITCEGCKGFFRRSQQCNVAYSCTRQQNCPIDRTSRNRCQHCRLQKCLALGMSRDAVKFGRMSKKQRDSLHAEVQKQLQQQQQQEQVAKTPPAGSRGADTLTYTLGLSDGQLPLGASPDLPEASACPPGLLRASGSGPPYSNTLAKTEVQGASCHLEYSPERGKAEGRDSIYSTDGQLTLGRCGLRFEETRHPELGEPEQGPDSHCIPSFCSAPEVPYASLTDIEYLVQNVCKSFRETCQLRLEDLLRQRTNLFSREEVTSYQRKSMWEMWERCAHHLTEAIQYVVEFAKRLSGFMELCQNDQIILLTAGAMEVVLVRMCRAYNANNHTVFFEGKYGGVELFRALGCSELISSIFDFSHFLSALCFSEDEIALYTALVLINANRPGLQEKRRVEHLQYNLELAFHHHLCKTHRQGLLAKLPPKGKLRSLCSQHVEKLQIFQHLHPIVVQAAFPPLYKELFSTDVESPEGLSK
#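 Drosophila S2 cells stably expressing Gal4-DBD/mouse RORγ fusion under metallothionein promoter plus UAS-luciferase; compound 1 h, then 700 uM CuSO4 induction for 20 h at ambient temperature; inhibition read as reduced luminescence.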
# VP16 counter: VP16 counterscreen qHTS for inhibitors of ROR gamma transcriptional activity. Drosophila S2 Gal4-VP16 UAS-luciferase, luminescence, 20 h. Potency, µM (top dose mostly 53.6 µM), most hits filed as inhibitors. actives 3.5% (n = 310,000). AID 2546, 2010;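 also: Gal4-VP16 expression switched on by copper sulfate through the metallothionein promoter; nearly all actives have a fitted effect of over 50% in size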
# ELG1 DNA repair: qHTS screen for small molecules that inhibit ELG1-dependent DNA repair in human embryonic kidney (HEK293T) cells expressing luciferase-tagged ELG1 | HEK293T ELG1-luciferase reporter, luminescence, 16 h; DNA damage induced by 5-fluorouridine | Potency, µM (doses to about 46.1 µM), usual class: inhibitors | actives 2.3% (n = 330,000) | AID 504467, 2011; also: nearly all actives have a fitted effect of over 55% in size
#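 Quantitative HTS, concentration-response format. 2,000 cells/well co-treated with 5-fluorouridine and compound, 16 hr in 5% CO2 at 37 °C; ONE-Glo luminescence read after 30 min.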
# TDP1 cell noCPT: qHTS for Inhibitors of human tyrosyl-DNA phosphodiesterase 1 (TDP1): qHTS in cells in absence of CPT; DT40 Tdp1-/- hTDP1 cells, no CPT, ATP luminescence, 48 h; Potency, µM (series often up to 46.2 µM), actives largely listed as inhibitors; actives 15% (n = 420,000); AID 686978, 2013; also: nearly all actives have a fitted effect of over 55% in size
#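 Growth kinetics read by CellTiter-Glo luminescence after ≥48 hr at 37 °C. Cells: DT40 Tdp1-/- stably carrying human TDP1, 400 per well, compound exposure in the absence of CPT (DMSO vehicle).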
# TDP1 cell CPT: qHTS for Inhibitors of human tyrosyl-DNA phosphodiesterase 1 (TDP1): qHTS in cells in presence of CPT | chicken DT40 Tdp1-/-;hTDP1 cells + 20 nM CPT, ATP luminescence, 48 h | Potency, µM (titrated, usually from 46.2 µM), most hits filed as inhibitors | actives 12% (n = 420,000); also: nearly all actives have a fitted effect of over 55% in size
#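 Cell growth measured by CellTiter-Glo luminescence after a minimum 48 h, 37 C compound exposure with 20 nM CPT in Tdp1-knockout DT40 cells stably expressing hTDP1, seeded 400/well; qHTS titration format.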
# Numbers stand for hits; i = inactive; ? = inconclusive; nt = no result given; [ ] = dose if it differs, or a comment. Only some compounds are listed: those with a hit (about 21% of all), similar ones and a draw of the others. Unless noted, calls follow the shape of the dose curve; as a rule, active = well fitted curve in the direction sought with a large enough effect; inconclusive = small, poorly fitted or top-dose-only effect, or another doubt; inactive = no such curve, though single readings can be large; an effect the other way counts as inactive or inconclusive.
SMILES,IL1B secr inh,RORg inh,VP16 counter,ELG1 DNA repair,TDP1 cell noCPT,TDP1 cell CPT
CC1(C(=O)N2CCCCC2)CCN1C(=O)C1(c2ccccc2)CC1 (stereo unspecified),i,nt,nt,nt,i,i
Cc1ccc(C(=O)NC2CCCc3c2cnn3-c2ccc(F)cc2F)cn1 (stereo unspecified),nt,?,2.82µM,i,nt,nt
Cc1cc(C)cc(NC(=O)C(c2ccccc2)N2CCCC2)c1 (stereo unspecified),?,i,i,i,2.9µM,3.7µM
Cc1ccc(-c2c(C(=O)N/N=C/c3ccc4c(c3)OCO4)nnn2-c2nonc2N)cc1,?,i,i,i,i,i
CCOc1ccc(OCCCCn2cnc3ccccc3c2=O)cc1,i,i,i,16µM,?,?
Cc1n[nH]c(=O)n1-c1ccc(C(C)(C)C)cc1,i,i,i,i,?,i
COc1ccc(-c2c(-c3ccc(O)cc3O)n[nH]c2C(F)(F)F)cc1,i,i,10µM,i,i,?
Cc1cccc(C2CC3(CC(C)(C)NC(=S)N3)Oc3cc(O)ccc32)c1 (stereo unspecified),-73,10µM,i,?,13µM,21µM
COc1ccc(/C=N\NC(=O)c2ccccc2F)cc1COc1ccc(F)cc1,i,i,i,i,?,?
COCCNC(=O)C1(C)CCCN(Cc2ccc(C)c3ccccc23)C1 (stereo unspecified),?,nt,nt,nt,16µM,21µM
COC(=O)C1=C(C)N(Cc2ccccc2)C2=C3C(=O)OCCC3[C@@](O)(C(=O)OC)C(=O)N2C1c1ccccc1 (stereo partly specified),nt,i[10 µM],i[10 µM],nt,nt,nt
COC(=O)c1ccccc1NCCO,i,i,i,i,i,i
O=C(O)c1ccc(NC(=O)c2cc3c([nH]c2=O)CCCC3=O)cc1,nt,nt,nt,nt,i,i
O=C1Nc2ccccc2N=C(c2ccccc2)c2ccccc21,nt,i,i,?,i,i
COC(=O)NC(c1ccc2ccccc2c1)C(C(C)=O)C(=O)OC (stereo unspecified),nt,i[10 µM],i[10 µM],nt,nt,nt
Cc1cnc2ccccc2c1C,nt,nt,nt,nt,i,i
Cc1cccc(C(=O)OCC(=O)NC(=O)c2ccccc2)c1O,i,nt,nt,i,i,i
Cc1c(C)c(C)c(/C=C/c2ccnc3ccccc23)c(C)c1C,nt,nt,nt,nt,11µM,11µM
O=C(CN1CCC(n2nnc3cc(C(F)(F)F)ccc32)CC1)N1CCc2ccccc21,i,i,i,i,10µM,13µM
COc1ccc(C(=O)CC(=O)C(=O)Nc2ccc(C)cc2Cl)cc1,i,i,i,i,16µM,?
Cc1ccc(NC(=O)c2n[nH]c(=O)c3ccccc23)cc1S(=O)(=O)N1CCOCC1,i,nt,nt,?,?,?
CCCn1c(C(C)NS(=O)(=O)c2ccccc2)n[nH]c1=S (stereo unspecified),i,10µM,i,i,i,i
C=CCn1c(-c2sccc2C)n[nH]c1=S,i,10µM,?,i,?,?
CN1/C(=C\C(=O)C[n+]2ccc(C(=O)c3ccccc3)cc2)C(C)(C)c2ccccc21,i,?,i,?,1.2µM,0.82µM
O=C1C(=Cc2ccncc2)CCCc2ccccc21,?,nt,nt,nt,21µM,23µM
SMILES,IL1B secr inh,RORg inh,VP16 counter,ELG1 DNA repair,TDP1 cell noCPT,TDP1 cell CPT
Cc1cc(C)c(S(=O)(=O)Nc2ccc3oc(C)c(C(=O)OC(C)C)c3c2)cc1C,nt,nt,nt,nt,13µM,?
CCc1nc2c(OCC3COc4ccccc4O3)cccn2c1N(C)C(=O)c1ccc(OC)cc1 (stereo unspecified),i,nt,nt,nt,?,?
O=[N+]([O-])c1ccc(N/N=C/c2c[nH]c3ccccc23)c(S(=O)(=O)Nc2ccc(Cl)cc2)c1,i,i,?,i,23.1µM,?
Cc1ccc2nc3sc(C(=O)N4CCCc5ccccc54)c(N)c3cc2c1,i,i,i[0.365 µM],i,15µM,?
CC(=O)c1sc(NC(=O)c2ccc3c(c2)OCO3)nc1C,i,i,i,?,i,i
O=C(CNC(=S)N(CCCN1CCOCC1)Cc1cccs1)NC1CCCCCCC1,-54,i,i,?,16µM,?
O=C(CSc1nnnn1C1CCCCC1)Nc1cccc(NC(=O)c2ccco2)c1,i,i,i,?,4.1µM,5.8µM
O=C(N/N=C\c1ccc([N+](=O)[O-])o1)C1COc2ccccc2O1 (stereo unspecified),i,i,?,i,6.5µM,7.3µM
Cc1cccc(OCCCC(=O)Nc2ccc(Br)cc2)c1,i,i,i,i,i,i
CN(C)c1ccc(-c2nnc(SCC(=O)NCc3ccco3)n2C)cc1,nt,nt,nt,nt,i,i
Cc1ccc(N2CCN(C(=O)c3ccc(Nc4nc5ccccc5n5nnnc45)cc3)CC2)c(C)c1,nt,nt,nt,nt,i,i
COc1ccc(-n2c(=O)c(-c3cc(F)cc(F)c3)nc3cnc(N4CCNCC4)nc32)cc1,nt,?,?,nt,21µM,15µM
Cc1ccc(S(=O)(=O)N[C@H]2COC(=O)[C@@H](C)COC(=O)[C@H](C)NC(=O)C/C=C\[C@H]2C)cc1,nt,i[10 µM],i[10 µM],nt,nt,nt
COc1cccc(NC(=O)CCN2CCN(CCO)CC2)c1,nt,nt,nt,nt,i,i
COc1ccc(S(=O)(=O)NCCc2csc(-c3cccnc3)n2)cc1,i,i,i,i,i,15µM
C/C=C/Cn1c(SCCCc2ccccc2)nc2c1c(=O)[nH]c(=O)n2C,i,i,i,i,?,?
O=C1C(C=NCc2ccccn2)=C(O)c2ccccc21,i,2.51µM,5.01µM,?,i,i
CC1(C)CC2CC(C)(CN2C(=S)Nc2ccccc2)C1 (stereo unspecified),i,?,i,i,?,?
CN1CCN(c2ccc(CNC(=O)C3Cc4c(-c5cccc(F)c5)ccnc4O3)cc2)CC1 (stereo unspecified),?,nt,nt,nt,21µM,?
CCCc1nc2ccc(C)cn2c1Cc1ccsc1,i,nt,nt,nt,9.2µM,13µM
CN(CC(=O)NNC(=O)Cc1ccccc1F)S(=O)(=O)c1ccc(Cl)cc1,i,nt,nt,i,i,i
CC1(C(=O)Nc2ccccc2)CCN1C(=O)C1(c2ccccc2)CC1 (stereo unspecified),i,nt,nt,nt,i,?
CCOC(=O)c1c(C)[nH]c(C(=O)N/N=C/c2ccc(Br)cc2)c1C,i,?,?,i,0.023µM,1.2µM
CCC(CO)Nc1ccc(-c2n[nH]c(=O)c3ccccc23)cc1[N+](=O)[O-] (stereo unspecified),i,?,i,?,i,?
Nc1nonc1-c1nc2ccccc2n1CC(=O)Nc1cccc(C(F)(F)F)c1,nt,nt,nt,nt,13µM,?
